The source of these data is PubChem BioAssay AID686940 (The Scripps Research Institute Molecular Screening Center, 2013).

Screen size: about 370,000 compounds; about 2,600 (0.7%) were called active. Only a selection was taken, and actives are over-represented in it overall. Values without a mark were called inactive.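 How the source made its calls: active means inhibition above a per-plate cutoff, mean inhibition of test wells between control levels plus 3 SD (cut at about 38% in these data); inactive means the rest.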

Chain of COUP transcription factor 2 (Homo sapiens) (P24468 whole entry, looked up): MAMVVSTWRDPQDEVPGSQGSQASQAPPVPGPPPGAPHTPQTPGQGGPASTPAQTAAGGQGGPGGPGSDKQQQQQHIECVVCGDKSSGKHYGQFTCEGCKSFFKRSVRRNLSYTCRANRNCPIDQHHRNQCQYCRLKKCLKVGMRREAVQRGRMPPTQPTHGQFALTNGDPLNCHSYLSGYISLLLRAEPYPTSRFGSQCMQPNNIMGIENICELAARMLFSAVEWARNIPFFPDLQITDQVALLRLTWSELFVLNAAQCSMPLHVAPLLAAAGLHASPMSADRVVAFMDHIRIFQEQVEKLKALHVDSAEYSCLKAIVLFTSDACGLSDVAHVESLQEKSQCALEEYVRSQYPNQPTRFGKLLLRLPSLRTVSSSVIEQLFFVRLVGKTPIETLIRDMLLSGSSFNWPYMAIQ

The experiment has as its target COUP transcription factor 2 (Homo sapiens) (UniProt P24468). Put plainly: COUP-TFII reporter suppression in human cells – cell-based, luciferase reporter, HEK293T, luminescence, primary screen (AID 686940).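 Further: cells cotransfected with COUP-TFII expression vector driving the NGFI-A reporter; 0% = median of COUP-TF2 test wells and 100% = reporter-only cells.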 The note with it: HEK293T NGFI-A luciferase reporter, at 8.6 µM, active compounds read high.
Broadly, the inhibition is the drop in the measured response relative to a control, in per cent. For `Cc1nc(C(=O)Nc2ccc(Cl)cc2)sc1C1(C)CC(c2ccccc2)=NO1` (stereo not given), the inhibition was 5.05%.

In the case of `CN(C(=O)c1cccc(NC(=O)Cc2cccc([N+](=O)[O-])c2)c1)C1CCCCC1`, the inhibition is 38.2% (active).

As for `COc1ccc(NS(=O)(=O)c2ccc(NC(=O)c3ccc(N(C)S(C)(=O)=O)cc3)cc2)cc1`, the inhibition is 60.6% (active).

Consider `Cc1ccc(Cn2cc(CN3[C@@H](CC(C)C)COc4ccc(Cl)cc4S3(=O)=O)nn2)cc1`, for which the inhibition was -4.67%.

Consider `CCC(NC(=O)C1C2C=CC3(CN(Cc4ccccc4)C(=O)C13)O2)c1ccccc1` (stereo not given), for which the inhibition was 8.47%.

Take `C=C(C)C#CC(Cc1ccccc1)N(CC1CC1)/C(N)=N/C(=O)OCc1ccccc1` (stereo not given): the inhibition was 5.09%.

Consider `Cc1cccc(NC(=O)C[C@H]2CC[C@H]3[C@@H](COc4ccc(NC(=O)Nc5ccccc5)cc4C(=O)N3C)O2)c1`, for which the inhibition was -4.77%.

In the case of `O=C(Nc1cc(Cl)cc(Cl)c1)OCCN1CCCC12CCC(c1ccccc1)CC2` (stereo not given), the inhibition was 2%.

Consider `CN(c1ccc2nc3ccccc3c(=O)n2n1)C1CCCCC1`, for which the inhibition is 88.6% (active).

On to `COC(=O)[C@]12C[C@H](CC(=O)NCc3ccccc3)C(=O)N(CCc3ccc(OC)c(OC)c3)C1=C[C@H](C(C)(C)C)O[C@@H]2C`, for which the inhibition was 10.6%.

Consider `COc1cccc(N(C)C(=O)[C@@H](C)[C@@H](O)c2ccc3ccccc3c2)c1`, for which the inhibition is -11.8%.

With `COc1ccc(C(=O)CSc2nnc(-c3cnccn3)n2-c2ccc(C)cc2)cc1`, the inhibition was 3.51%.

Consider `CCC(c1ccc(NC(=O)OC(C)(C)C)cc1)c1cc(OC)cc(OC)c1` (stereo not given), for which the inhibition was 20%.

Regarding `Cc1ccccc1CN1CCCCC(NC(=O)Nc2ccccc2F)C1=O` (stereo not given), the inhibition is 17.2%.

Turning to `CN1C(=O)c2cc(NS(C)(=O)=O)ccc2OC[C@@H]2O[C@@H](CC(=O)NCc3ccc(-c4ccccc4)cc3)CC[C@H]21`, the inhibition is -21.8%.

For `FC(F)(F)c1cccc(NC(=S)OC2CCC23CCC(c2ccccc2)CC3)c1` (stereo not given), the inhibition was -0.26%.

On to `COc1ccc(NC(=S)NCc2cccs2)c(OC)c1`, for which the inhibition is 6.7%.

On to `CCN(CC)C(=O)CC[C@H]1CC[C@]2(CCCN(Cc3ccc(Cl)cc3)C2)O1`, for which the inhibition is -15.6%.

Consider `O=S(=O)(c1ccccc1)N1CCC(c2nc3ccccc3o2)CC1`, for which the inhibition was -11.5%.

Turning to `O=C(CSc1nnc(-c2ccccn2)n1-c1ccc(Cl)cc1)Nc1ccccc1-c1ccccc1`, the inhibition is 7.79%.

Consider `COc1ccc2c(c1)c(=Cc1ccc(N(C)C)cc1)c1cc(-c3ccccc3)[n+](C)n12`, for which the inhibition is 76.4% (active).

Take `O=C(NC1CCCC1)C1CSCCS(=O)(=O)N1Cc1ccccc1` (stereo not given): the inhibition was 0.16%.

Regarding `CCCCNC(=O)C[C@H]1C(=O)N(Cc2ccc(OC)cc2)C2=CCCC[C@@]21C(=O)OCC`, the inhibition was 7.45%.

`COc1ccc(/C=C2\CC3(OC(C)=O)CCCN2C3)cc1` (stereo not given): the inhibition is -13.1%.

As to `Cc1ccccc1NC(=O)COC(=O)c1ccc(Sc2ncn[nH]2)c([N+](=O)[O-])c1`, the inhibition is 13.4%.

Regarding `CCCCCN1CCCCC(NC(=O)C(C)CCC)C1=O` (stereo not given), the inhibition is 4.97%.

For the compound `Cc1cc(C(=O)NNC(=O)CCC2CCCCC2)c(C)o1`, the inhibition was 3.17%.

As for `COc1ccc(-c2nc3ccc(Br)cn3c2Cc2ccc(C)cc2)cc1OC`, the inhibition was -32.3%.

Consider `CC(=O)Nc1ccc(OC[C@@H](O)CN2CCC(C(O)(c3ccccc3)c3ccccc3)CC2)cc1`, for which the inhibition was -20.7%.

In the case of `CC(C)N1CCCCC(NC(=O)C(C)(C)C)C1=O` (stereo not given), the inhibition was 0.07%.

`O=c1oc2ccccc2cc1-c1cn(-c2ccccc2)c(=S)[nH]1`: the inhibition is 81.6% (active).

Turning to `COc1ccccc1C(=O)CSc1nnc(-c2ccccn2)n1-c1ccccc1`, the inhibition is 9.59%.

Turning to `Cn1c(CN2CCOCC2)nc2cc(NC(=O)c3ccc(Cl)cc3)ccc21`, the inhibition was 49.9% (active).

Regarding `CCC(=O)c1c(CC)c2n3c1=CC[C@H]3CC(Br)C=2` (stereo not given in full), the inhibition was 6.74%.

Regarding `Cc1ccc(-c2cn3cc(C)ccc3n2)cc1`, the inhibition is 73% (active).

Consider `CC(C)OC(=O)c1sc2nc3c(cc2c1N)C(=O)CCC3`, for which the inhibition is -22.1%.

In the case of `NS(=O)(=O)c1ccc(CCNC(=O)c2ccc(Cl)c(S(=O)(=O)N3CCCCCC3)c2)cc1`, the inhibition is 60.3% (active).

Turning to `CCOC(=O)c1csc(NC(=O)C2CCCN(S(=O)(=O)c3ccc(Cl)s3)C2)n1` (stereo not given), the inhibition was 22.3%.

As for `COc1cc(F)ccc1-c1cc(C(=O)NCC2CCCCC2)[nH]n1`, the inhibition is -27.9%.

Regarding `CC(=O)C1(C(=O)Nc2nccs2)CC(c2ccccc2C(F)(F)F)=NO1` (stereo not given), the inhibition was -12.3%.

`O=C(NC1CCC1)c1ccc(C#Cc2cccc(F)c2)c[n+]1[O-]`: the inhibition is 0.7%.

In the case of `Cc1ccc(Nc2nc(CSc3nnc(-c4ccncc4)n3-c3ccccc3C)cs2)cc1`, the inhibition was 39.8% (active).

Take `COC(=O)[C@H](C(C)C)N1CCc2nnn(Cc3ccc(C)cc3)c2-c2ccccc2S1(=O)=O`: the inhibition is 7%.

Take `Cc1ccc(-c2nc(CS(=O)CC(=O)NC3CCCC3)c(C)o2)cc1` (stereo not given): the inhibition was 12.9%.

With `COCCCNC(=O)C[C@H]1C[C@@]2(C(=O)OC)C(=C[C@H](C(C)(C)C)O[C@@H]2C)N(Cc2ccc(Cl)cc2Cl)C1=O`, the inhibition is 6.74%.

As to `O=C(NC1CCC1)c1ccc(C#CC2CC2)cn1`, the inhibition was -23.3%.

For `CN(CCc1ccccc1)C(=O)c1cccc(NC(=O)Cc2cccc(NC(=O)C3CCCN(C(=O)CCc4ccccc4)C3)c2)c1` (stereo not given), the inhibition is 44.5% (active).

As to `COc1ccccc1CNC(=O)CCn1c(=O)sc2ccccc21`, the inhibition was 4.05%.

`O=C(CNS(=O)(=O)c1ccccc1F)N1CCN(c2ccccn2)CC1`: the inhibition is 8.7%.

In the case of `COC(=O)c1ccccc1NC(=O)CSc1n[nH]c(-c2ccncc2)n1`, the inhibition is 8.9%.

`COc1ccc(NC(=O)CCCN2C(=O)C(c3ccccc3)Oc3cccnc32)cc1` (stereo not given): the inhibition was -1.91%.

As to `CCc1c(C)nc(SCC(=O)NC2CCCC2)[nH]c1=O`, the inhibition is 11.9%.

With `Cc1ccc(OCC(=O)Nc2ccc(N3CCN(C(=O)c4ccco4)CC3)cc2)c(C)c1`, the inhibition is 44.3% (active).

For the compound `O=C(CCc1ccccc1)NCCc1cccs1`, the inhibition was -20.7%.

As for `COc1ccc2c(C(C)c3ccc(N)cc3)cn(C)c2c1` (stereo not given), the inhibition was -15.8%.

With `COc1ccc(NC(=O)C2(C)Cc3c(-c4cccc(NC(C)=O)c4)ccnc3O2)cc1OC` (stereo not given), the inhibition is -4.02%.

On to `COc1ccc(Nc2ncnc3ccc(Br)cc23)c(OC)c1`, for which the inhibition is 39.9% (active).

In the case of `COc1ccc(S(=O)(=O)N2C[C@H]3CON(C)[C@H]3C[C@H]2c2cccc(Br)c2)cc1`, the inhibition was 10.7%.

For the compound `CC(C)CSc1nnc(-c2cccnc2)n1Cc1ccccc1`, the inhibition is 9.79%.

For `CC(=O)OC12CCCN(C1)/C(=C/c1ccncc1)C2` (stereo not given), the inhibition was 3.99%.

As for `Cc1cc(C(=O)NN=C/C=C/c2ccco2)n[nH]1`, the inhibition is -13.9%.

`C[C@H]1[C@H](NC(=O)c2cccc(N(C)C)c2)CC[C@@]23CCCN2C(=O)CCC[C@@H]13`: the inhibition is 4.37%.

For `Cc1ccc(F)cc1NC(=O)Cc1nn(C)c(=O)c2ccccc12`, the inhibition is 54.3% (active).

On to `Cc1ccc(-n2c(SCC(=O)N3c4ccccc4Sc4ccccc43)nnc2-c2ccncc2)cc1`, for which the inhibition is 6.33%.

With `OC[C@@H]1CN(Cc2ccc(-c3ccccc3)cc2)C[C@H](n2cnc3c(NC4CCCC4)ncnc32)O1`, the inhibition was 73.9% (active).

Consider `C[C@@H]1C[C@@H]2O[C@H]2/C=C\C=C\C(=O)Cc2c(Cl)c(O)cc(O)c2C(=O)O1`, for which the inhibition was 61.7% (active).

Regarding `COc1ccc(CN2CCOC2=O)cc1OC`, the inhibition is 12.6%.

On to `CCOC(=O)[C@@]12CN(C(=O)OC(C)(C)C)CC=C1N(Cc1ccc(OC)cc1)C(=O)[C@H]2CC(=O)NCc1ccc(OC)c(OC)c1`, for which the inhibition was -0.1%.

Turning to `Cc1ccc(-n2c(SCC(=O)Nc3ccc(S(=O)(=O)Nc4nccs4)cc3)nnc2-c2ccncc2)cc1`, the inhibition is 3.85%.

For `C[C@@H]1COc2cccc(N3CCCC3)c2S(=O)(=O)N1C`, the inhibition is -14.7%.

As to `CC(O)(c1cccc(F)c1)c1nc(-c2ccc3c(c2)OCO3)cs1` (stereo not given), the inhibition is 8.11%.

On to `Cc1ccc(-c2nc(CSCC(=O)NC3CCN(Cc4ccccc4)CC3)c(C)o2)cc1`, for which the inhibition is 44.1% (active).

Turning to `c1csc(-c2nnc(SCc3nc4ccccc4[nH]3)o2)c1`, the inhibition was -10.7%.

In the case of `CCCCNC(=O)C[C@@H]1C(=O)N(CCc2ccc(Cl)cc2)C2=CCCC[C@]21C(=O)OCC`, the inhibition was 15.3%.

Take `COc1ccc(C(=O)Nc2ccccc2C(=O)N/N=C/c2ccc(O)c(OC)c2)cc1`: the inhibition is 77.1% (active).

On to `COc1ccc(-c2nn(C)c(=O)c3ccccc23)cc1NC(=O)COc1ccccc1`, for which the inhibition is -20.3%.

As to `Cc1ccc(Cn2cc(COC(=O)N(C)Cc3ccccc3)nn2)cc1`, the inhibition was 4.98%.

In the case of `CC(C)(C)NC(=O)C(c1cccnc1)N(C(=O)c1cnco1)c1ccc(C(C)(C)C)cc1` (stereo not given), the inhibition was 36.4%.

On to `CCOC(=O)c1ccc(NC(=O)CCn2c(=O)oc3ccccc32)cc1`, for which the inhibition was 6.76%.

On to `COC1=C[C@H](C(=O)NCCNC(C)=O)[C@H](C)[C@@H](c2ccccc2)CC1=O`, for which the inhibition was 12%.

As to `CN1OC[C@@H]2CN(S(=O)(=O)c3cccc(C(F)(F)F)c3)[C@H](c3ccc(-c4cc5ccccc5o4)cc3)C[C@@H]21`, the inhibition is 44.1% (active).

As for `Cc1ccc(C2=CCN(C)C(=O)N2c2ccc(Cl)cc2)cc1`, the inhibition was -1.56%.

For `CCCC[C@H](C(=O)N(CC)c1ccccc1)[C@@H](O)c1ccc2ccccc2c1`, the inhibition is -0.42%.

For `COC(=O)[C@]1(S(=O)(=O)c2ccccc2)C[C@@H]2ON=C(c3ccc(OC)cc3)[C@@H]2C1`, the inhibition is 3.59%.

With `COCC(=O)N[C@@H]1C[C@@H]2O[C@@H](CO)CC[C@@H]2O[C@@H]1CCc1ccc(-c2ccccc2)cc1`, the inhibition is 1.52%.
